Drawing on PubChem BioAssay (NCATS), this text covers outcome and Potency for 48 molecules.

For assay [1], the target named is Alpha-galactosidase (Coffea arabica) (UniProt Q42656). The assay is described as follows: Counterscreen for Glucocerebrosidase Inhibitors: qHTS Assay for Coffee Bean alpha-Galactosidase at pH 4.5 (AID 957; active = well fitted curve in the direction sought with a large enough effect; an effect the other way counts as inactive or inconclusive; note: series mostly up to about 77 µM). An outline of the steps:
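Green coffee bean enzyme (2 nM final) was incubated with compounds (0.7 nM to 77 uM) and 4-methylumbelliferyl alpha-D-galactopyranoside (80 uM final) in 50 mM citric acid, 0.005% Tween-20, pH 4.5, 20 min at room temperature; AC50 from Hill fits.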
A general note: Counterscreens check selectivity or assay interference.

Assay [2] can be described thus: Validation screen for inhibitors of Lassa infection (AID 463096). Note: potency is the fitted concentration of half-maximal effect.
Assay [3] deals with Alpha-galactosidase (Coffea arabica) (UniProt Q42656). The assay can be described thus: Counterscreen for Glucocerebrosidase Inhibitors: qHTS Assay for Coffee Bean alpha-Galactosidase at pH 5.9 (AID 998; active = well fitted curve in the direction sought with a large enough effect; an effect the other way counts as inactive or inconclusive). In a few lines: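 Green coffee bean enzyme (2 nM) with 4-methylumbelliferyl alpha-D-galactopyranoside (80 uM) in 50 mM citric acid, 0.005% Tween-20, pH 5.9, 20 min at room temperature; compounds 0.7 nM–77 uM. Stopped at pH 10, fluorescence Ex365/Em440; Hill-fit AC50.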

The structures appear in SMILES notation. Unmarked numbers belong to inactive results. Results filed as inconclusive are left out. Entries that show only a call come without a potency. Calls of active or inactive are those of the source. Unless noted, calls come from the whole dose curve.

Chain of Alpha-galactosidase (Coffea arabica) (Q42656 whole entry, looked up): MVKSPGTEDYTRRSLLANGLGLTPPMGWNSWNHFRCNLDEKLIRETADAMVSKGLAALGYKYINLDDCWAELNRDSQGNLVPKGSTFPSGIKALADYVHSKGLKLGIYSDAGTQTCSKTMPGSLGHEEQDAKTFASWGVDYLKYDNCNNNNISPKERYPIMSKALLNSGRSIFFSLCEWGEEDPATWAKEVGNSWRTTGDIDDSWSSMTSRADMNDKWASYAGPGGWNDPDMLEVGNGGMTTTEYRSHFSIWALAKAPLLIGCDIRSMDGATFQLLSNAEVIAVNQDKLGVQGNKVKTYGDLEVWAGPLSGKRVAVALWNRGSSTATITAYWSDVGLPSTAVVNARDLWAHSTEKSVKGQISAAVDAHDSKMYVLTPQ

Turning to `C[C@@H]1O[C@@H](O[C@H]2C[C@@H](O)[C@]3(CO)[C@@H]4[C@@H](O)C[C@]5(C)[C@H]([C@@H]6COC(=O)C6)CC[C@@]5(O)[C@H]4CC[C@@]3(O)C2)[C@H](O)[C@H](O)[C@@H]1O`, the call in assay [1] was inactive.

On to `O=c1[nH]c(=O)n([C@H]2C[C@H](O)[C@@H](CO)O2)cc1/C=C/Br`, for which, in assay [2], the Potency entry is “inactive”. On the same count and under the same terms, the result for `C[C@]12CCC(=O)C=C1CC[C@@H]1C2[C@@H](O)C[C@@]2(C)[C@H]1CC[C@]2(O)C(=O)CO` (stereo partly specified) reads “inactive”. Same read-out and setting: the result for `[N-]=[N+]=Nc1ccc(C(=O)CSC[C@H](NC(=O)CC[C@H](N)C(=O)O)C(=O)NCC(=O)O)cc1` reads “inactive”. With `C1CCC(N=C(NC23CC4CC(CC(C4)C2)C3)N2CCOCC2)CC1`, the call in assay [1] and in assay [3] was inactive. Moreover, the Potency entry in assay [2] was “inactive”. Take `N#CC(Cc1ccc(O)c(O)c1)C(=O)N1CCc2ccccc21` (stereo unspecified): the Potency result in assay [2] was “inactive”. For the molecule `COc1ccccc1CNCCCCCCNCCCCCCCCNCCCCCCNCc1ccccc1OC`, the outcome in assay [1] and in assay [3] was inactive. Moreover, the Potency result in assay [2] was “inactive”.

Take `Nc1ncnc2c1c(-c1ccc(Oc3ccccc3)cc1)cn2C1CCCC1`: in assay [1], the result was inactive. Moreover, the Potency entry in assay [2] is “inactive”. With `O=C1C(SCCO)=C(SCCO)C(=O)c2ccccc21`, the call in assay [1] and in assay [3] was inactive. Moreover, the Potency in assay [2] is 5.01 µM (active). Turning to `NCC1OC(O[C@@H]2[C@H](O)[C@@H](OC3C(O)C(N)CC(N)C3OC3OC(CO)C(O)C(O)C3N)O[C@@H]2CO)C(N)C(O)C1O` (stereo partly specified), the Potency entry in assay [2] is “inactive”. `CC#C[C@]1(O)CC[C@H]2C3CCC4=CC(=O)CCC4=C3[C@@H](c3ccc(N(C)C)cc3)C[C@@]21C` (stereo partly specified): the Potency entry in assay [2] was “inactive”. Same read-out and setting: the result for `COc1cc(=O)n(C)c2c(OCC(O)C(C)(C)O)cccc12` (stereo unspecified) reads “inactive”. Regarding `CCCCOC(=O)NS(=O)(=O)c1sc(CC(C)C)cc1-c1ccc(Cn2c(CC)nc3c(C)cc(C)nc32)cc1`, the molecule was classed as inactive in assay [1] and in assay [3]. The Potency entry in assay [2] is “inactive”. For the molecule `CCn1c(=O)c2[nH]c(-c3ccccc3)nc2n(CC)c1=O`, the outcome in assay [1] and in assay [3] was inactive. For the same molecule, the Potency result in assay [2] is “inactive”. For `Nc1nc2c(nc(Br)n2C2O[C@H]3COP(=O)(O)O[C@@H]3C2O)c(=O)[nH]1` (stereo partly specified), the Potency result in assay [2] is “inactive”. In the case of `NCCCCCCNS(=O)(=O)c1cccc2c(Cl)cccc12`, the outcome in assay [1] was inactive. Also, in assay [2], the Potency entry was “inactive”. `OC[C@H]1O[C@@H](n2cnc3c(NC4CCCC4)ncnc32)[C@H](O)[C@H]1O`: the Potency entry in assay [2] was “inactive”. Turning to `CC(N)=NCc1cccc(CN)c1`, the molecule was classed as inactive in assay [1] and in assay [3]. Besides, the Potency result in assay [2] was “inactive”. In the case of `CC(=O)SC1CC2=CC(=O)CC[C@]2(C)C2CC[C@@]3(C)[C@@H](CC[C@@]34CCC(=O)O4)C12` (stereo partly specified), the Potency result in assay [2] is “inactive”.

Regarding `CC(O)[C@@H](O)[C@H]1CNc2nc(N)[nH]c(=O)c2N1` (stereo partly specified), the Potency entry in assay [2] is “inactive”. Same read-out and setting: under `Cc1ccccc1N1CCN(S(=O)(=O)C[C@]23CCC(CC2NC(=O)[C@@H](N)CCS(C)(=O)=O)C3(C)C)CC1` (stereo partly specified) stands “inactive”. As to `Cc1cc(N)c2ccccc2[n+]1CCCCCCCCCCCCCC[n+]1c(C)cc(N)c2ccccc21`, the outcome in assay [1] and in assay [3] was inactive. The Potency in assay [2] was 7.08 µM (active). For the molecule `NC(=NCCC[C@H](N)C(=O)O)NO`, the outcome in assay [1] and in assay [3] was inactive. The Potency entry in assay [2] was “inactive”. `CC1(C)C(=O)N(CCN2CCC(C(=O)c3ccc(F)cc3)CC2)c2ccccc21`: the result in assay [1] and in assay [3] was inactive. Further, the Potency result in assay [2] was “inactive”. On to `CC(C)C1NC(=O)[C@H](CCCCN)NC(=O)[C@@H](Cc2c[nH]c3ccccc23)NC(=O)[C@H](Cc2ccc(O)cc2)NC(=O)[C@H](C)N(C)C(=O)[C@H](Cc2ccccc2)NC1=O` (stereo partly specified), for which the Potency entry in assay [2] was “inactive”. Still for that read-out and setting: the result for `COc1ccc(CCNC[C@@H](O)c2ccc(O)cc2)cc1OC` reads “inactive”. On to `CCCC(=O)NCCc1c2n(c3ccc(OC)cc13)Cc1ccccc1-2`, for which the outcome in assay [1] and in assay [3] was inactive. In assay [2], the Potency result is “inactive”. As to `CC(=O)O[C@]1(C(C)=O)CC[C@H]2C3C=C(Cl)C4=CC(=O)[C@@H]5C[C@H]5[C@]4(C)C3CC[C@@]21C` (stereo partly specified), the Potency entry in assay [2] is “inactive”. With `C[C@]12C[C@H](O)C3[C@@H](CCC4=CC(=O)CC[C@@]43C)[C@@H]1CC[C@@H]2C(=O)CO` (stereo partly specified), in assay [2], the Potency result is “inactive”. In the case of `NC(=S)NCCCC(N)C(=O)O` (stereo unspecified), the Potency entry in assay [2] was “inactive”.

For `CSc1nc(N)c2ncn([C@@H]3O[C@H](COP(=O)(O)OP(=O)(O)OP(=O)(O)O)[C@H](O)[C@H]3O)c2n1`, in assay [2], the Potency entry is “inactive”. On to `NCCNS(=O)(=O)c1cccc2cnccc12`, for which the outcome in assay [1] and in assay [3] was inactive. In assay [2], the Potency entry is “inactive”.

For the molecule `O=C(NCCNCC(O)COc1ccc(O)cc1)N1CCOCC1` (stereo unspecified), the Potency result in assay [2] is “inactive”. The same measure, in the same setting: under `CC(C)(C)NCC(O)COc1nsnc1N1CCOCC1` (stereo unspecified) stands “inactive”; under `Nc1ncnc2c1ncn2[C@@H]1O[C@H](C(=O)NC2CC2)[C@H](O)[C@H]1O`, “inactive”; under `CSc1nc(N)c2ncn([C@@H]3O[C@H](COP(=O)(O)OP(=O)(O)O)[C@H](O)[C@H]3O)c2n1`, “inactive”. Same read-out and setting: under `CN1CCc2c(cc(O)c(O)c2Cl)C(c2cccc(Cl)c2)C1` (stereo unspecified) stands “inactive”. The same measure, in the same setting: the result for `CC(N)=NCCCC(N)C(=O)O` (stereo unspecified) reads “inactive”; that for `Nc1ccn([C@@H]2O[C@H](CO)[C@@H](O)[C@@H]2O)c(=O)n1`, “inactive”; that for `CN1CCc2cc(Cl)c(O)cc2C(c2ccccc2)C1` (stereo unspecified), “inactive”. Take `CCCCC#Cc1nc(N)c2ncn([C@@H]3O[C@H](C(=O)NCC)[C@@H](O)[C@H]3O)c2n1`: in assay [2], the Potency result was “inactive”. For the molecule `Cn1cnc2c(NC3CCCC3)ncnc21`, the molecule was called inactive in assay [1] and in assay [3]. For the same molecule, the Potency entry in assay [2] is “inactive”.

As to `C[N+](C)(C)CCC(=O)c1cccc2ccccc12`, the result in assay [1] and in assay [3] was inactive. The Potency in assay [2] was 10 µM (active). `NCCNC(=O)c1ccc(Cl)cc1`: the call in assay [1] and in assay [3] was inactive. Moreover, the Potency entry in assay [2] was “inactive”. `CCCCN1CCC(COC(=O)c2cc(Cl)c(N)c3c2OCCO3)CC1`: the call in assay [1] and in assay [3] was inactive. The Potency result in assay [2] was “inactive”. For the molecule `CC(C)C[C@H](N)CSSC[C@@H](N)CC(C)C`, the outcome in assay [1] and in assay [3] was inactive. Further, in assay [2], the Potency result was “inactive”.

Regarding `COc1ccccc1NC(=O)Nc1nc(-c2cccnc2)nc2ccccc12`, the call in assay [1] and in assay [3] was inactive. The Potency entry in assay [2] was “inactive”. `O=C(Nc1cc(C(=O)Nc2ccc(S(=O)(=O)O)cc2S(=O)(=O)O)cc(C(=O)Nc2ccc(S(=O)(=O)O)cc2S(=O)(=O)O)c1)Nc1cc(C(=O)Nc2ccc(S(=O)(=O)O)cc2S(=O)(=O)O)cc(C(=O)Nc2ccc(S(=O)(=O)O)cc2S(=O)(=O)O)c1`: the call in assay [1] and in assay [3] was inactive. The Potency result in assay [2] is “inactive”.
